# Experiments:
# [1] = target: Sphingosine kinase 1 (Homo sapiens) (UniProt Q9NYA1); settings: at 1 µM;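 note: mean SPHK1 inhibition value reported from the GSK PKIS kinase panel screen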
# [2] = target: T1, Sphingosine kinase 2 (Homo sapiens) (UniProt Q9NRA0); settings: at 0.1 µM
# T1 sequence (whole entry): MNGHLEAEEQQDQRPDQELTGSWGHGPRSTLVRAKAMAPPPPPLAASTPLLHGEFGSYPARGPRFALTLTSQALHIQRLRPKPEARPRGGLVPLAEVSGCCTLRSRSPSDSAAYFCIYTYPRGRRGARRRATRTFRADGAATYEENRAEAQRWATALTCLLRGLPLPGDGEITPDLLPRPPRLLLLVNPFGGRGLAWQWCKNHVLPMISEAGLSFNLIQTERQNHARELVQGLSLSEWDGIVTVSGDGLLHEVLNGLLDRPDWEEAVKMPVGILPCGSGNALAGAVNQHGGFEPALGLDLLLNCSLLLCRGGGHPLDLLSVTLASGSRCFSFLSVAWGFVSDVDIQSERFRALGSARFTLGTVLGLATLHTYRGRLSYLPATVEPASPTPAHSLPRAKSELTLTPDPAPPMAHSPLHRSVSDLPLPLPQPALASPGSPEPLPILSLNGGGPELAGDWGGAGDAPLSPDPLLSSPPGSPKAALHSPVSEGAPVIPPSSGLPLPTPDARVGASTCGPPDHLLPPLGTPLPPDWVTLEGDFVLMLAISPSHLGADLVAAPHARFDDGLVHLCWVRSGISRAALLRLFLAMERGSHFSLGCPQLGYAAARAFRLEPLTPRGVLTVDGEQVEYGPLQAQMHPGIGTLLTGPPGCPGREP
# [3] = target: T1, Sphingosine kinase 2 (Homo sapiens); settings: at 1 µM
# [4] = target: Casein kinase II subunit alpha (Homo sapiens) (UniProt P68400); settings: at 0.1 µM
# [5] = target: Casein kinase II subunit alpha (Homo sapiens) (UniProt P68400); settings: at 1 µM
# [6] = target: T2, Inhibitor of nuclear factor kappa-B kinase subunit alpha (Homo sapiens) (UniProt O15111); settings: at 0.1 µM
# T2 sequence (whole entry): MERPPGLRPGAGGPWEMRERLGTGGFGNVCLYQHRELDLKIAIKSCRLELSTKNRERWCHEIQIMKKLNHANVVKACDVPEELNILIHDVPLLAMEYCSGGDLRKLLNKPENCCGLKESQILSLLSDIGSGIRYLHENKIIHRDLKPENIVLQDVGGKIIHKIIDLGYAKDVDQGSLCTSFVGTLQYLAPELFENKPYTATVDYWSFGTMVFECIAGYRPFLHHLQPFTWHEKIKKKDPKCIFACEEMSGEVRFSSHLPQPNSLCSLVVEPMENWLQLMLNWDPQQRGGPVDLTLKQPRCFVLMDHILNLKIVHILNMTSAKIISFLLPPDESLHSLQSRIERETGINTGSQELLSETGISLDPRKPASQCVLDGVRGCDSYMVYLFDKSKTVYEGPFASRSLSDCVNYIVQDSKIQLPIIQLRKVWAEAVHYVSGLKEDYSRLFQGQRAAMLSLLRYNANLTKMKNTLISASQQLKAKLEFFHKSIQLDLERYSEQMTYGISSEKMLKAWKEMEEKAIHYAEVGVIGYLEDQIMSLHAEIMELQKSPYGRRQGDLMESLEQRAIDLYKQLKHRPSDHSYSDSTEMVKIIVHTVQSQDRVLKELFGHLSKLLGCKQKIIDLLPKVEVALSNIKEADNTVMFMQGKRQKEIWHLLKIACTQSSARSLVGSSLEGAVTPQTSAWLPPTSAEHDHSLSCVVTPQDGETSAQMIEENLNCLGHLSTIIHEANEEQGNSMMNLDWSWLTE
# [7] = target: T2, Inhibitor of nuclear factor kappa-B kinase subunit alpha (Homo sapiens); settings: at 1 µM
# [8] = target: T3, Inhibitor of nuclear factor kappa-B kinase subunit beta (Homo sapiens) (UniProt O14920); settings: at 0.1 µM
# T3 sequence (whole entry): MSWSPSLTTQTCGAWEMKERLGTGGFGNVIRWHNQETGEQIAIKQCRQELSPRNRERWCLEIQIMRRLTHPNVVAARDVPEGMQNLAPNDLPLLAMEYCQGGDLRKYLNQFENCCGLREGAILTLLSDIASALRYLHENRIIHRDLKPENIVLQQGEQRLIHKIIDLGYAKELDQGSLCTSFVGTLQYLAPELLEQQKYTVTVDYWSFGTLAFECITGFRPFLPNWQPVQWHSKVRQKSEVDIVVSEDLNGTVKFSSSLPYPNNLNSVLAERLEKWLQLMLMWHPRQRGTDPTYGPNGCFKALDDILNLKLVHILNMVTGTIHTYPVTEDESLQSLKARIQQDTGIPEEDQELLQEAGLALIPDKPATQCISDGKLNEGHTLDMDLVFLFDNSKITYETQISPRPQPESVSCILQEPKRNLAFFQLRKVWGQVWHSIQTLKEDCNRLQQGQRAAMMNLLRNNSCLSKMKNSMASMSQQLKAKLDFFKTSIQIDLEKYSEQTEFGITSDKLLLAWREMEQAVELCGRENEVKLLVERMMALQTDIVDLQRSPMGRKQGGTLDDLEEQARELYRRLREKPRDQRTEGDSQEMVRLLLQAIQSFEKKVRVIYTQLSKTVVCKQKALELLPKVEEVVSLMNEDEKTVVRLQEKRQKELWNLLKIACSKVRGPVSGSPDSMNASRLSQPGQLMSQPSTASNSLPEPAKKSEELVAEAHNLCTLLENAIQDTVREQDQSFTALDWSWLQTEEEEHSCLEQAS
# [9] = target: T3, Inhibitor of nuclear factor kappa-B kinase subunit beta (Homo sapiens); settings: at 1 µM
# [10] = target: T4, Inhibitor of nuclear factor kappa-B kinase subunit epsilon (Homo sapiens) (UniProt Q14164); settings: at 0.1 µM
# T4 sequence (whole entry): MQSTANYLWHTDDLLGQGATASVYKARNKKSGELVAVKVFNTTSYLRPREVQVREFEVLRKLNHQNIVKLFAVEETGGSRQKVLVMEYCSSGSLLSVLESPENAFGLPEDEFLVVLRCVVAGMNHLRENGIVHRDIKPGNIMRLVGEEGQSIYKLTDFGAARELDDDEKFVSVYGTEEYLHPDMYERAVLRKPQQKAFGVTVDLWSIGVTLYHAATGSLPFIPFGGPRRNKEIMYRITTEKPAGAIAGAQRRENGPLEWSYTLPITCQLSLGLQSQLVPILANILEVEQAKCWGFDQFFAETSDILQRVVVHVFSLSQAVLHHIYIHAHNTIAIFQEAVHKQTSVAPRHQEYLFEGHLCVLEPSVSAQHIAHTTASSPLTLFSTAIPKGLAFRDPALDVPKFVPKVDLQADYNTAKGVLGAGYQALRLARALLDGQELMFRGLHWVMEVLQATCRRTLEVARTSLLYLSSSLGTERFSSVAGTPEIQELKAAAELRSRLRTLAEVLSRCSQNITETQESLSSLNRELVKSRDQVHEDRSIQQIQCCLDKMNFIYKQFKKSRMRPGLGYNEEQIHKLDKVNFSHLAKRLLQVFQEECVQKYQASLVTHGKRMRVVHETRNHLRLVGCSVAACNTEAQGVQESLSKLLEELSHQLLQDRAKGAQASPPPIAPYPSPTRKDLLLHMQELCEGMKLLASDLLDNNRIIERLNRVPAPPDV
# [11] = target: T4, Inhibitor of nuclear factor kappa-B kinase subunit epsilon (Homo sapiens); settings: at 1 µM
# [12] = target: T5, Serine/threonine-protein kinase Nek1 (Homo sapiens) (UniProt Q96PY6); settings: at 0.1 µM
# T5 sequence (whole entry): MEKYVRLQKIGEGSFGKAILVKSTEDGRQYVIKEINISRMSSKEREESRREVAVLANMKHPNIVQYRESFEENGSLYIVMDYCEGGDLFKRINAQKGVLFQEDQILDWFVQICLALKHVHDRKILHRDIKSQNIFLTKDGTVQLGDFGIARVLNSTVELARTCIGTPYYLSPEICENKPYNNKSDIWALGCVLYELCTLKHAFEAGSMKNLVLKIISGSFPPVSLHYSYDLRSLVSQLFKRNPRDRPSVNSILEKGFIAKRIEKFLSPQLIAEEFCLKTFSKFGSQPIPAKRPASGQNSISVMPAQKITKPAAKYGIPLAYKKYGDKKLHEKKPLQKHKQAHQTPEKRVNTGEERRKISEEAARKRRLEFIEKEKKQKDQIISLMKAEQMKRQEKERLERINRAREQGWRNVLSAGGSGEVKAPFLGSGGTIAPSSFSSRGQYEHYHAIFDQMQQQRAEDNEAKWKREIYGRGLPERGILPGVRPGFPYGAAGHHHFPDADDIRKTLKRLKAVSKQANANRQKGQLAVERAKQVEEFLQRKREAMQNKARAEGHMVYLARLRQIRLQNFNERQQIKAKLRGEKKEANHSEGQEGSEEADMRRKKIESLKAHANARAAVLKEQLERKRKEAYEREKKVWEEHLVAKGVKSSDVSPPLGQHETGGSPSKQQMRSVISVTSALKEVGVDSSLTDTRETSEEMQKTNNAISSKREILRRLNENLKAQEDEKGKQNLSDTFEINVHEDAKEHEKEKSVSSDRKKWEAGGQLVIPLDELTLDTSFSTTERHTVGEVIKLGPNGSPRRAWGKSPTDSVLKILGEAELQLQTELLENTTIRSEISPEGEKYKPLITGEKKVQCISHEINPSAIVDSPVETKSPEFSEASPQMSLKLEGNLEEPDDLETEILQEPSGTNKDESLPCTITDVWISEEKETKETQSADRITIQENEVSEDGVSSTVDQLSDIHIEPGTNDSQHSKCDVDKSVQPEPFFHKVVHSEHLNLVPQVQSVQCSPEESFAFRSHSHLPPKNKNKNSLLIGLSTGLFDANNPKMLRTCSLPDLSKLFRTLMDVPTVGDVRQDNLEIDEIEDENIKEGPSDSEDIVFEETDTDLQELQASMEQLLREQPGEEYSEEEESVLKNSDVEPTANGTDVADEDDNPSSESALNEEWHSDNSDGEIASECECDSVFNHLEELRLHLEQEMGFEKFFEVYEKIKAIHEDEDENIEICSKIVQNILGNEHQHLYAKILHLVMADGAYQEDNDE
# [13] = target: T5, Serine/threonine-protein kinase Nek1 (Homo sapiens); settings: at 1 µM
# [14] = target: T6, Serine/threonine-protein kinase Nek2 (Homo sapiens) (UniProt P51955); settings: at 0.1 µM
# T6 sequence (whole entry): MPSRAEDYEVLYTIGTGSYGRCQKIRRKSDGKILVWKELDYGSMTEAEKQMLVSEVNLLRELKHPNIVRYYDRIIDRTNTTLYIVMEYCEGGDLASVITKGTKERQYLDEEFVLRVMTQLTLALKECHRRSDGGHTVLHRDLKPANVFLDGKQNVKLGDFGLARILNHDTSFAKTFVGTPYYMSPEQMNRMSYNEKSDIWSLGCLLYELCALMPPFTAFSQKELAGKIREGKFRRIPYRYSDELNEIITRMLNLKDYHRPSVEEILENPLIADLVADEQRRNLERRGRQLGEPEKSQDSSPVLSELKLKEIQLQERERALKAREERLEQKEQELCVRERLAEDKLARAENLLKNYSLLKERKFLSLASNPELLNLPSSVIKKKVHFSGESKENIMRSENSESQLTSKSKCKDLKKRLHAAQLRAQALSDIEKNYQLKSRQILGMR
# [15] = target: T6, Serine/threonine-protein kinase Nek2 (Homo sapiens); settings: at 1 µM
# [16] = target: Serine/threonine-protein kinase Nek6 (Homo sapiens) (UniProt Q9HC98); settings: at 0.1 µM
# [17] = target: Serine/threonine-protein kinase Nek6 (Homo sapiens) (UniProt Q9HC98); settings: at 1 µM
# [18] = target: Serine/threonine-protein kinase Nek7 (Homo sapiens) (UniProt Q8TDX7); settings: at 0.1 µM
# [19] = target: Serine/threonine-protein kinase Nek7 (Homo sapiens) (UniProt Q8TDX7); settings: at 1 µM
# [20] = target: T7, Serine/threonine-protein kinase Nek9 (Homo sapiens) (UniProt Q8TD19); settings: at 0.1 µM;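 note: reported value is the mean percent inhibition of NEK9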
# T7 sequence (whole entry): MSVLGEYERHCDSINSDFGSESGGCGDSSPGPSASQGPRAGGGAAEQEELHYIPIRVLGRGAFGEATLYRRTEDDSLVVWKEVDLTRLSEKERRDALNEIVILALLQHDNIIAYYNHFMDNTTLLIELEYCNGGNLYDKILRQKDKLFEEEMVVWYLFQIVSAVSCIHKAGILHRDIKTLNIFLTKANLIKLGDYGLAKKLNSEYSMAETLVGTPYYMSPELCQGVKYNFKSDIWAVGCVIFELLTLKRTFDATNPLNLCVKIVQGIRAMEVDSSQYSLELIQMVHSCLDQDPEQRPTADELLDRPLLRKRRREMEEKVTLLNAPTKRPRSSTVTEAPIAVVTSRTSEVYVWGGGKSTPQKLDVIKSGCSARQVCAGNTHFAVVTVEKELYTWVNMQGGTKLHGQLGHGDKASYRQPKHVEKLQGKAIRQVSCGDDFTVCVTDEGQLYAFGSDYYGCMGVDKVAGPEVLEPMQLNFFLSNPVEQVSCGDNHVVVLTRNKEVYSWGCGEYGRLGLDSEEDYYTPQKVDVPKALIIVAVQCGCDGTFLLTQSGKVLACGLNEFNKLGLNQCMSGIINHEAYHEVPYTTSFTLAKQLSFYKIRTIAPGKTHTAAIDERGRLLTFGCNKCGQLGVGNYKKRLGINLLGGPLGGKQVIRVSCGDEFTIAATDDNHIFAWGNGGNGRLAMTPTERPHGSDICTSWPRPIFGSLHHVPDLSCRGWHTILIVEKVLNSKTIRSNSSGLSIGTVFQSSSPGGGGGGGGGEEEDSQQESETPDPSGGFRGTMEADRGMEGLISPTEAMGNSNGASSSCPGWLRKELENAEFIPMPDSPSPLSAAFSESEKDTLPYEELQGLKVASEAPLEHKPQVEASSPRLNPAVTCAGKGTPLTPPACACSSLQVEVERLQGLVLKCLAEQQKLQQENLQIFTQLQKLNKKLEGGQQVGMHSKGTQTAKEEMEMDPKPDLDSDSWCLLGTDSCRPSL
# Serine/threonine-protein kinase Nek7 (Homo sapiens), sequence (Q8TDX7 whole entry, looked up): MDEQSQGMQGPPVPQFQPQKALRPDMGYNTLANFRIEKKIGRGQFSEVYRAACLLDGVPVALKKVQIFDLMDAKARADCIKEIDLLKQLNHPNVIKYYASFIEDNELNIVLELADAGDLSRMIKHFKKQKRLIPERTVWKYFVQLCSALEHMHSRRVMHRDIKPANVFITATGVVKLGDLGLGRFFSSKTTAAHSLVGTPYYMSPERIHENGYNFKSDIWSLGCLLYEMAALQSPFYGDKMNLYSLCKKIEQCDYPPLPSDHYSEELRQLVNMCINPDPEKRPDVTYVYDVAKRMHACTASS
# Casein kinase II subunit alpha (Homo sapiens), sequence (P68400 whole entry, looked up): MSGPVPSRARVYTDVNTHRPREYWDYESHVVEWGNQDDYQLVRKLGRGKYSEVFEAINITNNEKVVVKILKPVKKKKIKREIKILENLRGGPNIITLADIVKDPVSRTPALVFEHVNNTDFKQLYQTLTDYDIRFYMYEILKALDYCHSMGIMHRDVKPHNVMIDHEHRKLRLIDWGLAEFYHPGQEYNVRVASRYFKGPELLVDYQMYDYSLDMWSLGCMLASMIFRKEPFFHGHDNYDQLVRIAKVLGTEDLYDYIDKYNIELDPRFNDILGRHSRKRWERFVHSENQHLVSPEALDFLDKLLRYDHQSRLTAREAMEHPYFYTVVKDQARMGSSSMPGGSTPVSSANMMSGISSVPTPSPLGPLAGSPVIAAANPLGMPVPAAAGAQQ
# Serine/threonine-protein kinase Nek6 (Homo sapiens), sequence (Q9HC98 whole entry): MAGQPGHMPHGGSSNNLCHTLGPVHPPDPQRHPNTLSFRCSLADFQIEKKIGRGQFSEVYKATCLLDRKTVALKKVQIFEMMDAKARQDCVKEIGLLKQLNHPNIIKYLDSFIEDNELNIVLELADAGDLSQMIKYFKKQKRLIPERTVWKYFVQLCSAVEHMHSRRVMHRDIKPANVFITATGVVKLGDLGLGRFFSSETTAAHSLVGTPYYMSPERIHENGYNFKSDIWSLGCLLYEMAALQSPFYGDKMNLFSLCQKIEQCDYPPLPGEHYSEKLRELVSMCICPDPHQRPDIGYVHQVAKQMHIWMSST
# Sphingosine kinase 1 (Homo sapiens), sequence (Q9NYA1 whole entry): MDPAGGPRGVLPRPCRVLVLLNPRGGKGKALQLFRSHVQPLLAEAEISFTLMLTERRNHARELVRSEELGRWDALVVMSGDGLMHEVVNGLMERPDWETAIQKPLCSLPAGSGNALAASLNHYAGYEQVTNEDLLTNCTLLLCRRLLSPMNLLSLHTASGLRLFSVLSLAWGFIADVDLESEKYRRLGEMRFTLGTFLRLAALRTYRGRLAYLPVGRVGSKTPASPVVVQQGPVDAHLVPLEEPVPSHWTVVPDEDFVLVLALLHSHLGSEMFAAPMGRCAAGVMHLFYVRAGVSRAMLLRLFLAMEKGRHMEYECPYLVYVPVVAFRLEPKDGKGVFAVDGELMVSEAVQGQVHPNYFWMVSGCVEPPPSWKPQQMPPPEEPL
SMILES,inhibition [1] [%],inhibition [2] [%],inhibition [3] [%],inhibition [4] [%],inhibition [5] [%],inhibition [6] [%],inhibition [7] [%],inhibition [8] [%],inhibition [9] [%],inhibition [10] [%],inhibition [11] [%],inhibition [12] [%],inhibition [13] [%],inhibition [14] [%],inhibition [15] [%],inhibition [16] [%],inhibition [17] [%],inhibition [18] [%],inhibition [19] [%],inhibition [20] [%]
Cc1ccc(NC(=O)c2ccoc2)cc1-c1ccc(C(=O)NCC2CC2)cc1,-2.32,0.42,-0.05,2.64,1.38,0.11,7.23,3.9,3.86,3.64,2.47,1.2,0.36,3.49,3.48,2.49,0.14,0.66,1.16,5.95
CS(=O)(=O)CCNCc1cc(-c2cc3c(Nc4ccc(OCc5cccc(F)c5)c(Cl)c4)ncnc3s2)cs1,3.45,-0.27,0.36,,2.87,10.9,9.95,7.54,6.76,6.48,4.64,3.08,5.81,6.26,6.31,1.2,3.03,4.02,8.5,9.93

# Reference: ChEMBL document CHEMBL1961873, “Compounds: GSK PKIS; Assays: Nanosyn kinase panel” (2012)
